About 79,000 compounds went through this panel and 15% of them were active in at least one assay; those are over-represented in the sample as a whole. Active and inactive are the calls of the source. No stated cut-off is given here; in the data, active means growth inhibition above about 70%; inactive means the rest.
Legend:
[1] = NCI Yeast Anticancer Drug Screen. Data for the wt2 strain (AID 169);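 further: 0% = growth of vehicle-treated yeast cultures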; conditions: S. cerevisiae wt2 strain growth inhibition, active compounds read high
Summary of the method: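 Against vehicle-treated controls, the growth of yeast exposed to each compound was compared, and the inhibition was recorded.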

[2] = NCI Yeast Anticancer Drug Screen. Data for the mlh1 strain (AID 171);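 further: 0% = growth of vehicle-treated control cultures of the same strain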; conditions: S. cerevisiae mlh1 strain growth inhibition, active compounds read high
Summary of the method: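 Measured: yeast growth. Reference: vehicle-treated controls. Organism: strain with a defined alteration affecting DNA damage repair or cell cycle control, treated with compound.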

[3] = NCI Yeast Anticancer Drug Screen. Data for the sgs1 strain (AID 173);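 further: 0% = growth of vehicle-only control cultures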; conditions: S. cerevisiae sgs1 mutant, active compounds read high
Summary of the method: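 Each compound was added to cultures of the altered yeast strain. Growth was recorded, and inhibition was derived by comparison with vehicle controls.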

[4] = NCI Yeast Anticancer Drug Screen. Data for the mlh1 rad18 strain (AID 175); conditions: S. cerevisiae mlh1 rad18 strain growth inhibition, active compounds read high
Summary of the method: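 Genetically defined yeast (DNA repair-deficient) exposed to compounds; growth inhibition determined relative to vehicle.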

[5] = NCI Yeast Anticancer Drug Screen. Data for the rad18 strain (AID 177); conditions: S. cerevisiae rad18 mutant growth inhibition, active compounds read high
Summary of the method: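 Vehicle-treated cultures served as the baseline for scoring compound-induced growth inhibition in DNA-repair-mutant yeast.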

[6] = NCI Yeast Anticancer Drug Screen. Data for the rad52 strain (AID 147);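 further: 0% = growth of vehicle-treated control cultures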; conditions: S. cerevisiae rad52 mutant growth inhibition, active compounds read high
Summary of the method: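 The repair-mutant yeast strain was incubated with compounds, then growth was read and inhibition derived relative to vehicle.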

[7] = NCI Yeast Anticancer Drug Screen. Data for the wt1 strain (AID 149);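 further: 0% = growth of vehicle-treated wt1 cultures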; conditions: S. cerevisiae wt1 strain (SPY 50644) growth inhibition, active compounds read high
Summary of the method: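 The wt1 strain was treated with compounds, and growth was compared with vehicle-treated cultures to give inhibition.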

[8] = NCI Yeast Anticancer Drug Screen. Data for the rad50EPP+ strain (AID 151);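 further: 0% = growth of vehicle-treated control cultures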; conditions: S. cerevisiae rad50 mutant strain, active compounds read high
Summary of the method: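 Vehicle-normalised growth inhibition; rad50EPP+ yeast strain, altered in DNA damage repair, compound-treated.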

[9] = NCI Yeast Anticancer Drug Screen. Data for the mgt1 strain (AID 153); conditions: S. cerevisiae mgt1 mutant growth inhibition, active compounds read high
Summary of the method: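 Vehicle-normalized growth inhibition is determined in mgt1 yeast, a strain selected for a defined alteration in DNA repair or cell cycle control.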

[10] = NCI Yeast Anticancer Drug Screen. Data for the rad50 strain (AID 155);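 further: 0% = growth of vehicle-only cultures of the same strain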; conditions: S. cerevisiae rad50 strain growth inhibition, active compounds read high
Summary of the method: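 Cells are treated with compound, grown, and their growth is then scored against vehicle-only cultures of the same repair-deficient yeast strain.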

[11] = NCI Yeast Anticancer Drug Screen. Data for the mec2-1 strain (AID 157); conditions: S. cerevisiae mec2-1 strain, active compounds read high
Summary of the method: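 Mutant yeast (mec2-1) grown with compound; growth inhibition relative to vehicle control reported.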

[12] = NCI Yeast Anticancer Drug Screen. Data for the rad14 strain (AID 159);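 further: 0% = growth of vehicle-treated control cultures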; conditions: S. cerevisiae rad14 strain growth inhibition, active compounds read high
Summary of the method: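 Readout: yeast growth inhibition, referenced to vehicle-only cultures. Strain bears a defined alteration in DNA damage repair.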

[13] = NCI Yeast Anticancer Drug Screen. Data for the sgs1 mgt1 strain (AID 161);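 further: 0% = growth of cultures given vehicle only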; conditions: S. cerevisiae sgs1 mgt1 strain, active compounds read high
Summary of the method: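 Yeast cells carrying a defined DNA-repair defect were exposed to test compounds. Growth inhibition was measured relative to vehicle-treated controls.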

[14] = NCI Yeast Anticancer Drug Screen. Data for the CLN2oe strain (AID 163);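 further: 0% = growth of vehicle-only control cultures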; conditions: S. cerevisiae CLN2oe strain, active compounds read high
Summary of the method: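 Compounds are applied to yeast harbouring a defined cell-cycle control change; reduced growth compared with vehicle-treated controls gives the value.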

[15] = NCI Yeast Anticancer Drug Screen. Data for the cln2 rad14 strain (AID 165);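 further: 0% = growth equal to vehicle treated cultures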; conditions: S. cerevisiae cln2 rad14 strain, active compounds read high
Summary of the method: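 Readout is yeast growth inhibition versus vehicle-treated controls, using a strain with cln2 and rad14 alterations exposed to compound.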

[16] = NCI Yeast Anticancer Drug Screen. Data for the bub3 strain (AID 167); conditions: S. cerevisiae bub3 mutant strain, active compounds read high
Summary of the method: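 Part of a panel of yeast mutants defective in DNA damage repair or cell cycle regulation. Each strain is grown with compound, and inhibition is calculated relative to solvent-treated cultures.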

[17] = at 5.0 µM (retest, dose inferred, filed as 0.5)
[18] = at 50.0 µM (retest, dose inferred, filed as 5.0)

Measured: growth inhibition

CC(C)(N=Nc1ccc(Cl)cc1)[N+](=O)[O-]
active: [1]; at 11.0 µM 88% | [1]; at 33.0 µM 98% | [1]; at 100.0 µM 98% | [2]; at 11.0 µM 77% | [2]; at 33.0 µM 98% | [2]; at 100.0 µM 99% | [3]; at 11.0 µM 95% | [3]; at 33.0 µM 98% | [3]; at 100.0 µM 98% | [4]; [18] 98% | [4]; at 50.0 µM 98.7% | [5]; at 11.0 µM 94% | [5]; at 33.0 µM 98% | [5]; at 100.0 µM 96%
inactive: [1]; at 1.2 µM 12% | [1]; at 3.7 µM 15% | [2]; at 1.2 µM 3% | [2]; at 3.7 µM 11% | [3]; at 1.2 µM 11% | [3]; at 3.7 µM 19% | [4]; [17] 47% | [5]; at 1.2 µM 15% | [5]; at 3.7 µM 23%

CCCCCCCC/C=C\CCCCCCCCN
active: [6]; at 33.0 µM 98% | [6]; at 100.0 µM 97% | [7]; at 33.0 µM 98% | [7]; at 100.0 µM 98% | [8]; at 33.0 µM 96% | [8]; at 100.0 µM 97% | [9]; at 33.0 µM 99% | [9]; at 100.0 µM 98% | [10]; at 33.0 µM 96% | [10]; at 50.0 µM 91.2% | [10]; at 100.0 µM 96% | [11]; at 33.0 µM 98% | [11]; at 50.0 µM 92.5% | [11]; at 100.0 µM 98% | [12]; at 33.0 µM 97% | [12]; at 100.0 µM 97% | [13]; [18] 98% | [13]; at 50.0 µM 93% | [14]; at 33.0 µM 98% | [14]; at 100.0 µM 97% | [15]; [18] 96% | [15]; at 50.0 µM 90% | [16]; at 33.0 µM 97% | [16]; [18] 97% | [16]; at 50.0 µM 91% | [16]; at 100.0 µM 96% | [1]; at 33.0 µM 98% | [1]; at 100.0 µM 97% | [2]; at 33.0 µM 97% | [2]; at 100.0 µM 97% | [3]; at 33.0 µM 97% | [3]; at 100.0 µM 96% | [4]; at 50.0 µM 91.3% | [5]; at 33.0 µM 97% | [5]; at 100.0 µM 97%
inactive: [6]; at 1.2 µM 4% | [6]; at 3.7 µM 0% | [6]; at 11.0 µM -10% | [7]; at 1.2 µM 13% | [7]; at 3.7 µM 17% | [7]; at 11.0 µM 9% | [8]; at 1.2 µM 17% | [8]; at 3.7 µM 21% | [8]; at 11.0 µM 21% | [9]; at 1.2 µM 18% | [9]; at 3.7 µM 30% | [9]; at 11.0 µM 22% | [10]; at 1.2 µM -1% | [10]; at 3.7 µM -7% | [10]; [17] 30% | [10]; at 11.0 µM -15% | [10]; [18] 64% | [11]; at 1.2 µM 1% | [11]; at 3.7 µM 15% | [11]; [17] 45% | [11]; at 11.0 µM -18% | [11]; [18] 30% | [12]; at 1.2 µM -22% | [12]; at 3.7 µM -21% | [12]; at 11.0 µM -19% | [13]; [17] -68% | [14]; at 1.2 µM 17% | [14]; at 3.7 µM 11% | [14]; at 11.0 µM 28% | [15]; [17] 42% | [16]; at 1.2 µM 0% | [16]; at 3.7 µM 14% | [16]; [17] -10% | [16]; at 11.0 µM 14% | [1]; at 1.2 µM -7% | [1]; at 3.7 µM -1% | [1]; at 11.0 µM -24% | [2]; at 1.2 µM -16% | [2]; at 3.7 µM -16% | [2]; at 11.0 µM -17% | [3]; at 1.2 µM -3% | [3]; at 3.7 µM -11% | [3]; at 11.0 µM -15% | [4]; [17] 26% | [4]; [18] 27% | [5]; at 1.2 µM -1% | [5]; at 3.7 µM 7% | [5]; at 11.0 µM -13%

CC(=O)CCC1=C(C)C(=O)C(=O)C(C)=C1O
active: [6]; at 100.0 µM 91% | [7]; at 100.0 µM 80% | [9]; at 100.0 µM 80% | [10]; at 100.0 µM 89% | [11]; at 100.0 µM 83% | [12]; at 100.0 µM 85% | [14]; at 100.0 µM 74% | [16]; at 50.0 µM 75% | [16]; at 100.0 µM 89% | [1]; at 100.0 µM 94% | [2]; at 100.0 µM 96% | [3]; at 100.0 µM 91% | [5]; at 100.0 µM 90%
inactive: [6]; at 1.2 µM -2% | [6]; at 3.7 µM -3% | [6]; at 11.0 µM -4% | [6]; at 33.0 µM 20% | [7]; at 1.2 µM -4% | [7]; at 3.7 µM -8% | [7]; at 11.0 µM -3% | [7]; at 33.0 µM 7% | [8]; at 1.2 µM -2% | [8]; at 3.7 µM -1% | [8]; at 11.0 µM 0% | [8]; at 33.0 µM 7% | [8]; at 100.0 µM 16% | [9]; at 1.2 µM -17% | [9]; at 3.7 µM 0% | [9]; at 11.0 µM 4% | [9]; at 33.0 µM 8% | [10]; at 1.2 µM 0% | [10]; at 3.7 µM 9% | [10]; [17] -6% | [10]; at 11.0 µM 14% | [10]; at 33.0 µM 34% | [10]; [18] 42% | [10]; at 50.0 µM 7.5% | [11]; at 1.2 µM -3% | [11]; at 3.7 µM -6% | [11]; [17] -4% | [11]; at 11.0 µM -9% | [11]; at 33.0 µM 13% | [11]; [18] 12% | [11]; at 50.0 µM 34.7% | [12]; at 1.2 µM -2% | [12]; at 3.7 µM -1% | [12]; at 11.0 µM 5% | [12]; at 33.0 µM 27% | [13]; [17] 6% | [13]; [18] 25% | [13]; at 50.0 µM 39% | [14]; at 1.2 µM 1% | [14]; at 3.7 µM 7% | [14]; at 11.0 µM 7% | [14]; at 33.0 µM 20% | [15]; [17] -6% | [15]; [18] 16% | [15]; at 50.0 µM 14.1% | [16]; at 1.2 µM -5% | [16]; at 3.7 µM -16% | [16]; [17] -14% | [16]; at 11.0 µM 6% | [16]; at 33.0 µM 17% | [16]; [18] 15% | [1]; at 1.2 µM -3% | [1]; at 3.7 µM -3% | [1]; at 11.0 µM -1% | [1]; at 33.0 µM 23% | [2]; at 1.2 µM -5% | [2]; at 3.7 µM -3% | [2]; at 11.0 µM -23% | [2]; at 33.0 µM 13% | [3]; at 1.2 µM -3% | [3]; at 3.7 µM -6% | [3]; at 11.0 µM -2% | [3]; at 33.0 µM 22% | [4]; [17] -28% | [4]; [18] 46% | [4]; at 50.0 µM 20.4% | [5]; at 1.2 µM -4% | [5]; at 3.7 µM -7% | [5]; at 11.0 µM -3% | [5]; at 33.0 µM 14%

Source: PubChem BioAssay (NCI)
